Assay outcomes as filed in PubChem.
eLon inh: inhibits E. coli Lon protease; purified E. coli Lon protease, fluorescence polarization; inhibition, % at 7.94 µM; actives 0.42% (n = 360,000); AID 602123; in the data active means inhibition above about 13%, passing the limit was not always enough;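 further: 0% = enzyme with probe and DMSO and 100% = no enzyme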
Rin1-Abl PPI inh: blocks binding of human Rin1 to Abl. inhibition, % at 7.35 µM. P00519+Q13671. TR-FRET Rin1/Abl binding, biochemical. actives 0.4% (n = 360,000); in the data active means inhibition above about 5%, passing the limit was not always enough
pPAFAH inh: pPAFAH (human) enzyme inhibition; recombinant pPAFAH, FP-rhodamine probe fluorescence polarization; inhibition, % at 3.39 µM; AID 463082; Q13093; actives 1.5% (n = 330,000);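 active means inhibition above the mean inhibition across the screen plus 3 SD, cut at about 25% in these data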;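 further: inhibitors block binding of the rhodamine activity-based probe so polarization drops; 0% = enzyme with DMSO and 100% = wells lacking pPAFAH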
PAFAH2 FP inh: inhibitors of human PAFAH2. actives 0.99% (n = 340,000). Q99487. recombinant PAFAH2, FP-rhodamine activity probe, fluorescence polarization. inhibition, % at 3.39 µM. AID 492956;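 active means inhibition above the mean over all tested compounds plus 3 SD, cut at about 30% in these data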;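 further: inhibitors block probe labeling of enzyme so polarization drops; 0% = enzyme with DMSO and 100% = wells lacking PAFAH2 protein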
PAFAH1B2 inh: inhibitors of human PAFAH1B2; P68402; recombinant PAFAH1B2, FP-rhodamine activity probe, fluorescence polarization; inhibition, % at 3.39 µM; actives 1.2% (n = 340,000);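 active means inhibition above the mean of all tested compounds plus 3 SD, cut at about 24% in these data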;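 further: 0% = enzyme with DMSO and 100% = wells lacking PAFAH1B2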
PAFAH1B3 FP inh: PAFAH1B3 (human) inhibition; inhibition, % at 3.39 µM; Q15102; recombinant PAFAH1B3, FP-rhodamine probe, fluorescence polarization; AID 492972; actives 0.28% (n = 340,000);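 active means inhibition above the screen-wide average of all tested compounds plus 3 SD, cut at about 25% in these data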;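 further: 0% = enzyme with DMSO only and 100% = wells lacking PAFAH1B3 protein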
Numbers without * were called inactive; . = not tested or not shown. Hits are enriched below; roughly 3.1% of the tested compounds scored in any of these assays.

SMILES | eLon inh | Rin1-Abl PPI inh | pPAFAH inh | PAFAH2 FP inh | PAFAH1B2 inh | PAFAH1B3 FP inh
Clc1ccc(SCCCCn2ccnc2)cc1 | -12 | 1 | 5 | 2 | 71* | 9
Cc1cc(NC(=O)CSc2ncnc3sccc23)no1 | -2 | 0 | -2 | -2 | 3 | 1
COc1ccc(C(=O)Nc2nnc(CCS(=O)(=O)c3ccc(C)cc3)s2)cc1 | -5 | -1 | 4 | 2 | 9 | -2
CCCOc1ccc(C(C)=O)cc1CSCCC#N | -3 | 1 | 0 | -2 | 3 | 5
COc1cc(OC)cc(C(=O)NCCCCc2ccccc2)c1 | 3 | 1 | 0 | 10 | 4 | 4
CCOC(=O)c1ncn2c1[C@@H]1CCNC1C(=O)c1cc(OC)ccc1-2 (stereo partly specified) | -6 | 0 | -1 | 4 | -3 | 6
Oc1ccc(-c2cnc3ccccc3n2)cc1 | 6 | -2 | 1 | 1 | -1 | 7
CC(C)(C)[C@@H]1C=C(C(=O)O)[C@H](c2ccc(Cl)cc2)N1S(=O)(=O)c1ccccc1 | -9 | -3 | 5 | -1 | 27* | 10
CC(=O)Oc1cc(O)c2c(=O)c(OC(C)=O)c(-c3ccc(OC(C)=O)c(OC(C)=O)c3)oc2c1 | -18 | 4 | 31* | 38* | 22 | 47*
O=c1cc(-c2ccccc2)[nH]n1-c1ccccc1 | -15 | 2 | . | 3 | 4 | 12
Cc1ccc(S(=O)(=O)Nc2ccccc2C(=O)Nc2nc(-c3ccc(F)cc3)cs2)cc1 | -1 | 1 | 25* | 0 | 2 | -2
Cc1ccc(-n2c(CCC(=O)O)ccc2-c2cccs2)cc1C | -18 | 1 | 29* | 10 | 6 | 8
Cc1cccc(NS(=O)(=O)c2ccc3c(c2)oc(=O)n3C)c1C | -2 | -2 | . | -2 | 0 | 2
CCCCn1c(O)c(/C=C/C=C/C=Nc2ccccc2)sc1=S | -22 | 5 | 30* | 2 | -9 | -11
O=C(O)CCC(=O)OCCN(Cc1ccc(Oc2ccc([N+](=O)[O-])cc2)cc1)C(=O)C(Cl)Cl | 5 | -1 | . | 0 | 1 | 12
N#CC1=C(N)S[C@H](C(=O)C23CC4CC(CC(C4)C2)C3)[C@H]1c1ccncc1 | -7 | 6 | -1 | 7 | 28* | 3
COc1ccc(NC(=O)c2c3c(nc4ccccc24)CCC3)cc1S(=O)(=O)N1CCOCC1 | -1 | 0 | 26* | 0 | 1 | 6
Cc1cc(Br)cn2c(Cc3ccsc3)c(-c3ccco3)nc12 | 5 | -24 | . | . | . | .
COc1cc(C=O)ccc1OCCOCCOc1cc(C)ccc1Cl | -7 | 3 | 3 | -7 | -1 | -1
COC(=O)C1CCN(C(=O)COC(=O)CSc2ccc(C(N)=O)cc2[N+](=O)[O-])CC1 | -1 | -4 | 4 | 1 | -2 | 3
Cc1oc2c(O)c(O)ccc2c(=O)c1-c1ccccc1 | 2 | 2 | 19 | 11 | 9 | 7
O=C(/C=C/c1ccccc1)CC(O)(c1ccccc1)C(F)(F)F (stereo unspecified) | 0 | 1 | 2 | 9 | 55* | -2
CC1Nc2ccccc2C(=O)N1NS(C)(=O)=O (stereo unspecified) | 5 | -1 | 28* | 21 | 3 | 5
CC(C)c1nc2sc3c(SCCN(C)C)ncnc3c2c2c1CCC2 | 14 | -7 | . | -2 | 11 | -2
CCC1S/C(=N\S(=O)(=O)c2cccs2)N(C2CCCCC2)C1=O (stereo unspecified) | 0 | 1 | 1 | -2 | 25* | 4
SMILES | eLon inh | Rin1-Abl PPI inh | pPAFAH inh | PAFAH2 FP inh | PAFAH1B2 inh | PAFAH1B3 FP inh
O=C(COC(=O)CNC(=O)c1ccccc1)NC1CCCCC1 | 6 | -1 | -1 | 1 | 3 | 6
C[C@@H]1CN([C@H](C)CO)C(=O)c2cccc(NC(=O)NC3CCCCC3)c2O[C@@H]1CN(C)C(=O)Nc1ccc(C(F)(F)F)cc1 | -7 | 3 | 7 | 4 | 64* | 13
CN(C)S(=O)(=O)c1ccc(Cl)c(NC(=O)COC(=O)CCC2CCCCC2)c1 | 2 | 0 | 25* | 38* | 5 | 2
C[C@@H]1CN([C@@H](C)CO)C(=O)CCCn2nncc2CO[C@H]1CN(C)Cc1cccc(C(F)(F)F)c1 | 8 | -1 | . | . | . | .
COCC(C)NC(=O)NC1(C(F)(F)F)Oc2ccc(Cl)cc2O1 (stereo unspecified) | 8 | 0 | -1 | 2 | 25* | 2
O=C(CN(Cc1ccccc1)C(=O)CCC(=O)Nc1nccs1)NCc1ccccc1 | 13 | 2 | 4 | 0 | 1 | 9
CCCC[C@@H]1C=C(C(=O)O)[C@H](c2ccc(Cl)cc2)N1S(=O)(=O)c1ccc(C)cc1 | 1 | -2 | -1 | 9 | 28* | 5
CCN(CC)CCCn1c2c(c(SCC(=O)Nc3ccc4c(c3)OCO4)nc1=O)CCC2 | 3 | -2 | 3 | -4 | 4 | 6
CCc1cccc(NC(=O)CSc2nnc(Cc3ccc(OC)cc3)c(=O)[nH]2)c1 | -10 | 0 | -4 | 0 | 7 | 1
CCCCCCn1cc(CN2CC(N(C)CCC)CS2(=O)=O)nn1 (stereo unspecified) | -5 | . | . | . | . | .
COc1ccccc1-n1cnc2cc(NS(=O)(=O)c3ccc(Br)cc3)ccc21 | -6 | -1 | 4 | 0 | 25* | 6
Cc1cc2n(n1)C(c1ccc3c(c1)OCO3)Nc1c(C)cccc1-2 (stereo unspecified) | -12 | -1 | 8 | -6 | 1 | -9
COc1cc(C2(c3ccc(O)c(OC)c3)C(=O)Nc3c(Br)cc(Br)cc32)ccc1O | -7 | 4 | 1 | 6 | 25* | 7
Cc1noc(NS(=O)(=O)c2ccc(NC(=O)Nc3ccc(Cl)c(Cl)c3)cc2)c1C | 0 | 0 | 25* | -19 | 14 | 18
N#CCC(=O)c1sccc1-n1cccc1 | -7 | 0 | 34* | 3 | 11 | 6
O=C(NC(=O)c1cccc(F)c1)OC[C@@H]1CCCN2CCCC[C@H]12 | -4 | 4 | 1 | 5 | 3 | 1
COc1ccc(C=NNc2ccc([N+](=O)[O-])cc2S(=O)(=O)Nc2ccccc2C(=O)O)cc1OC | -31 | 4 | 33* | 11 | 1 | 14
Cc1ccc(NCC(=O)N/N=C/c2cc(O)ccc2[N+](=O)[O-])cc1 | 0 | 6 | 30* | . | . | .
Cc1ccc(C)c(NC(=O)COC(=O)Cc2ccsc2)c1 | 4 | 2 | 25* | 5 | 7 | -9
O=C(CCNS(=O)(=O)c1ccc(OC(F)(F)F)cc1)Nc1cccc(S(=O)(=O)N2CCCC2)c1 | -6 | 0 | . | 5 | 4 | 3
CCOc1cc(/C=N/NC(=O)c2ccccn2)ccc1OC(=O)c1cccs1 | -8 | 2 | 11 | 6 | -3 | 9
